The values that follow come from ChEMBL document CHEMBL3988442, “University of Dundee, Small-Polar-MMV Screening Library” (2021).

For some of these results: Results with a measured potency or affinity are listed apart.

Common to all, as to set-up: scale not given: direction of the effect not stated beside the values
Assay [1] addresses Protein translocase subunit SecA (Escherichia coli (strain K12)) (UniProt P10408). Put plainly: Assay to Identify E. coli SecA ATPase Inhibitors. The assay is classed as functional. The conditions noted are these: 30 µM.
The target of assay [2] is T1, Ubiquitin-activating enzyme e1, putative (Leishmania donovani (strain BPK282A1)) (UniProt E9BSI1).
T1 sequence (whole entry): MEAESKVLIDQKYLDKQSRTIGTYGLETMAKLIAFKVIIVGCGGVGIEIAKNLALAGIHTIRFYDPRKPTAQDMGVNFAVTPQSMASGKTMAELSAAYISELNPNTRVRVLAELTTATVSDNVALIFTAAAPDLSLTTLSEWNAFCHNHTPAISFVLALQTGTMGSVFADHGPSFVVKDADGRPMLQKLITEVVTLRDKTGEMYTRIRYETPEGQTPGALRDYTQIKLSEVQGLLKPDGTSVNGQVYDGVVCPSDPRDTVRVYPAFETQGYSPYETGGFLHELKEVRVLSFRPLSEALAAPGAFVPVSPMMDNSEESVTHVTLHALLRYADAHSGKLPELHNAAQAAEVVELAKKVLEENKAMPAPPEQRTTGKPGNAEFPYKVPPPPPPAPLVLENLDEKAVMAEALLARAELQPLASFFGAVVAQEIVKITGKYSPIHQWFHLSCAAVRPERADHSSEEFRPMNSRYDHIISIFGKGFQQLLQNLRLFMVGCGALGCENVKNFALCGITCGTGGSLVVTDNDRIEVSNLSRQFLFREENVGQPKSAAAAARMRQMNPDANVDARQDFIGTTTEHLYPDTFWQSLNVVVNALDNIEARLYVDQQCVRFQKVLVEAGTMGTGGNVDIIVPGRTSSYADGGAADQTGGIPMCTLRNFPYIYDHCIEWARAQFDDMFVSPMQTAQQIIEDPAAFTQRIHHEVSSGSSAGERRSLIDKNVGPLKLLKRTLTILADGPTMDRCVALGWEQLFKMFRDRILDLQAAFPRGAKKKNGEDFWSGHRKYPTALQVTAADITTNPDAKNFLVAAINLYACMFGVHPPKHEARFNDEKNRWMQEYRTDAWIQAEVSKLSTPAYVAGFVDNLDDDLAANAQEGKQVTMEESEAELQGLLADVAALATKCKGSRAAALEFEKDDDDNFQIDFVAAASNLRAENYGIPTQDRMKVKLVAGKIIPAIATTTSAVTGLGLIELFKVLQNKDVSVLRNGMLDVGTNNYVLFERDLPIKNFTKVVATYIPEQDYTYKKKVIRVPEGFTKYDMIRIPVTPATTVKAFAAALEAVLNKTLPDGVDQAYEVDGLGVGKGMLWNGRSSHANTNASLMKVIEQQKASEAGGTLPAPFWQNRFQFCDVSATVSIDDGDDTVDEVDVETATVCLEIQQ
Put plainly: Leishmania donovani Ubiquitin Activating Enzyme (LdE1). Type of assay: functional. Conditions: 30 µM.

Assay [3] addresses AMP-activated protein kinase, AMPK (Homo sapiens) (UniProt P54646+O43741+P54619+Q9UGJ0+Q9Y478+Q13131+Q9UGI9). Put plainly: AMP-dependent Kinase enzyme assay. An in vitro enzyme assay that detects ADP turnover that is directly proportional to AMPK activity. This uses naive AMPK that is activated during the assay with MK-8722. Type of assay: functional. The conditions noted are these: 30 µM.

The target in assay [4] is Sialic acid-binding Ig-like lectin 9 (Homo sapiens) (UniProt Q9Y336). Put plainly: Hs-Siglec9 ALPHAscreen SOP 20170721. Conditions: 10 µM.
A further assay concerns Trypanosoma cruzi. Put plainly: Trypanosoma cruzi phosphomannomutase and mannose-1-phosphate guanylyltransferase assay. The conditions noted are these: 10 µM. The assay is classed as functional.
The target in assay [5] is T2, Arginase-2, mitochondrial (Homo sapiens) (UniProt P78540).
T2 sequence (whole entry): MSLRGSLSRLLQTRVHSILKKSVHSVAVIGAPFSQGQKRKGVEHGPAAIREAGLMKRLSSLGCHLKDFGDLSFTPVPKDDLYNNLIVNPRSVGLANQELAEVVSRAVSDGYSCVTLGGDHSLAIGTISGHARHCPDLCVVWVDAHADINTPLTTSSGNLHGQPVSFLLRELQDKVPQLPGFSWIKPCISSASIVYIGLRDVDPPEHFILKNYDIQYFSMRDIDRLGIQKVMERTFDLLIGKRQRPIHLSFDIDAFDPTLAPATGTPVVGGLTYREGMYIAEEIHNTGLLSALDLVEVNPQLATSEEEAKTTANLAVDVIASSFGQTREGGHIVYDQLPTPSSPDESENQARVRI
Put plainly: in vitro enzyme assay to detect the production of urea directly proportional to the activity of Arginase II. Further: in the data most compounds retested in dose-response had high values. Type of assay: functional. Conditions: 33.3 µM.

Assay [6] addresses T3, Proteasome subunit beta (Trypanosoma cruzi) (UniProt O96673).
T3 sequence (whole entry): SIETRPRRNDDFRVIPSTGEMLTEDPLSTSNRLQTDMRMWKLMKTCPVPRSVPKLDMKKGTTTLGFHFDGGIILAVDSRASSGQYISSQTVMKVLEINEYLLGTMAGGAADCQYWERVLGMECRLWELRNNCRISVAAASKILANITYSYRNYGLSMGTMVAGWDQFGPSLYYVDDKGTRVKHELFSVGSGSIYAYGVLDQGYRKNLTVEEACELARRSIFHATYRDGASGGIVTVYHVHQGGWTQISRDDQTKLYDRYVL
Put plainly: Trypanosoma cruzi proteasome chymotrypsin-like activity (TcProtChymo) assay. Further: in the data most compounds retested in dose-response had high values. The assay is classed as functional. The conditions noted are these: 9.37 µM.

The species named for a further assay is Homo sapiens. Put plainly: To identify inhibition of the IFN signalling (Jak-Stat) pathway via expression of an eGFP reporter gene under the control of an IFN-stimulated response element (ISRE) containing MxA promoter. The assay is classed as functional. The conditions noted are these: 30 µM. (Reporter assays use an easily measured gene product as a stand-in for the process of interest.)

Assay [7] has as its target T4, Tyrosyl-tRNA synthetase, putative (Trypanosoma cruzi (strain CL Brener)) (UniProt Q4DSP6).
T4 sequence (whole entry): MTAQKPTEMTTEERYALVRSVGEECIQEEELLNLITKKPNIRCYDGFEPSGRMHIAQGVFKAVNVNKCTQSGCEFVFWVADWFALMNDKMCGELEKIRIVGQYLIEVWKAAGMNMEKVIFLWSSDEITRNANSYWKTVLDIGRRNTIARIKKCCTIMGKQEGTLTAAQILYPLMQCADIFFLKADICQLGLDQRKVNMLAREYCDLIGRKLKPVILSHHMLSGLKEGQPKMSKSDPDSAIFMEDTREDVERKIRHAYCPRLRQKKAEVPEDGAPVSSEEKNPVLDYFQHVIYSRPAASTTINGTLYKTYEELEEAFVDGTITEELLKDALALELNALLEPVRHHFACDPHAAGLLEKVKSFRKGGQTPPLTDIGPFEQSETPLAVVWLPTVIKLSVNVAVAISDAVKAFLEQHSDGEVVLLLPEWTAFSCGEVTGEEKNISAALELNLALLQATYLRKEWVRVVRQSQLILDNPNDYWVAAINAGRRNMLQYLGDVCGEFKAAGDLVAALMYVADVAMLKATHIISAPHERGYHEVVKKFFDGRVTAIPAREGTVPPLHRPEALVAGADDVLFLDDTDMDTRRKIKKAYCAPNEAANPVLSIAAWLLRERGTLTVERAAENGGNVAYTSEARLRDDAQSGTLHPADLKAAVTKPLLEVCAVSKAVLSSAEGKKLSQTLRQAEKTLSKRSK
Put plainly: Trypanosoma cruzi tyrosyl tRNA synthetase (TcYRS) _High Tyrosine SOP. Further: in the data most compounds retested in dose-response had high values. The assay is classed as functional. Conditions: 30 µM.

Assay [8] has as its target T4, Tyrosyl-tRNA synthetase, putative (Trypanosoma cruzi (strain CL Brener)). Put plainly: Trypanosoma cruzi tyrosyl tRNA synthetase (TcYRS) SOP. Type of assay: functional. The conditions noted are these: 30 µM.
Assay [9] concerns the target Chromo domain-containing protein 1 (Saccharomyces cerevisiae (strain ATCC 204508 / S288c) (Baker's yeast)) (UniProt P32657). Put plainly: ScCHD-1 Enzyme Inhibition Assay. Further: in the data most compounds retested in dose-response had high values. Type of assay: functional. The conditions noted are these: 30 µM.

Sequence of Protein translocase subunit SecA (Escherichia coli (strain K12)) (P10408 whole entry): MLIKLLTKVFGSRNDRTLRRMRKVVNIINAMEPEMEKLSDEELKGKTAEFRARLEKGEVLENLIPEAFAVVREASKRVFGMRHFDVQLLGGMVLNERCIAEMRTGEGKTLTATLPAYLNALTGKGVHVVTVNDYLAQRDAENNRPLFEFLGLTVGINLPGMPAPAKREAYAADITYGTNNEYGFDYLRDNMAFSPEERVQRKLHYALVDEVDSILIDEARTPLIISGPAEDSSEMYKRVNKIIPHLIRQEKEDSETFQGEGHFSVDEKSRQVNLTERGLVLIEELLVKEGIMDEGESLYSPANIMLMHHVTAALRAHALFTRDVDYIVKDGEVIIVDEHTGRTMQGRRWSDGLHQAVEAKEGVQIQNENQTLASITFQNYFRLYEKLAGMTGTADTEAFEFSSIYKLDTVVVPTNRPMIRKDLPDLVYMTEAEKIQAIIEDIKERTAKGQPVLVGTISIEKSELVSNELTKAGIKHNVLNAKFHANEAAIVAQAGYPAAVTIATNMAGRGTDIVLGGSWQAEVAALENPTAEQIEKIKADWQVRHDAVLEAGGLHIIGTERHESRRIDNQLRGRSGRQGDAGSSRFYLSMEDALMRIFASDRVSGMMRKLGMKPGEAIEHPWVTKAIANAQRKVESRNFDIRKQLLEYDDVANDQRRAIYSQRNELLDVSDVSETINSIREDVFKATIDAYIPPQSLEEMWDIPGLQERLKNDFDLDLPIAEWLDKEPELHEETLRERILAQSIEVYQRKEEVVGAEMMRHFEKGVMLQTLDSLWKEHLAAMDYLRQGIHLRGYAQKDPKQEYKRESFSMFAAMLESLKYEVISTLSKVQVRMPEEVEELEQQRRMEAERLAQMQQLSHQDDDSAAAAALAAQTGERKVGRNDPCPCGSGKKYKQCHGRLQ
Sequence of Chromo domain-containing protein 1 (Saccharomyces cerevisiae (strain ATCC 204508 / S288c) (Baker's yeast)) (P32657 whole entry, the tested form may be a part): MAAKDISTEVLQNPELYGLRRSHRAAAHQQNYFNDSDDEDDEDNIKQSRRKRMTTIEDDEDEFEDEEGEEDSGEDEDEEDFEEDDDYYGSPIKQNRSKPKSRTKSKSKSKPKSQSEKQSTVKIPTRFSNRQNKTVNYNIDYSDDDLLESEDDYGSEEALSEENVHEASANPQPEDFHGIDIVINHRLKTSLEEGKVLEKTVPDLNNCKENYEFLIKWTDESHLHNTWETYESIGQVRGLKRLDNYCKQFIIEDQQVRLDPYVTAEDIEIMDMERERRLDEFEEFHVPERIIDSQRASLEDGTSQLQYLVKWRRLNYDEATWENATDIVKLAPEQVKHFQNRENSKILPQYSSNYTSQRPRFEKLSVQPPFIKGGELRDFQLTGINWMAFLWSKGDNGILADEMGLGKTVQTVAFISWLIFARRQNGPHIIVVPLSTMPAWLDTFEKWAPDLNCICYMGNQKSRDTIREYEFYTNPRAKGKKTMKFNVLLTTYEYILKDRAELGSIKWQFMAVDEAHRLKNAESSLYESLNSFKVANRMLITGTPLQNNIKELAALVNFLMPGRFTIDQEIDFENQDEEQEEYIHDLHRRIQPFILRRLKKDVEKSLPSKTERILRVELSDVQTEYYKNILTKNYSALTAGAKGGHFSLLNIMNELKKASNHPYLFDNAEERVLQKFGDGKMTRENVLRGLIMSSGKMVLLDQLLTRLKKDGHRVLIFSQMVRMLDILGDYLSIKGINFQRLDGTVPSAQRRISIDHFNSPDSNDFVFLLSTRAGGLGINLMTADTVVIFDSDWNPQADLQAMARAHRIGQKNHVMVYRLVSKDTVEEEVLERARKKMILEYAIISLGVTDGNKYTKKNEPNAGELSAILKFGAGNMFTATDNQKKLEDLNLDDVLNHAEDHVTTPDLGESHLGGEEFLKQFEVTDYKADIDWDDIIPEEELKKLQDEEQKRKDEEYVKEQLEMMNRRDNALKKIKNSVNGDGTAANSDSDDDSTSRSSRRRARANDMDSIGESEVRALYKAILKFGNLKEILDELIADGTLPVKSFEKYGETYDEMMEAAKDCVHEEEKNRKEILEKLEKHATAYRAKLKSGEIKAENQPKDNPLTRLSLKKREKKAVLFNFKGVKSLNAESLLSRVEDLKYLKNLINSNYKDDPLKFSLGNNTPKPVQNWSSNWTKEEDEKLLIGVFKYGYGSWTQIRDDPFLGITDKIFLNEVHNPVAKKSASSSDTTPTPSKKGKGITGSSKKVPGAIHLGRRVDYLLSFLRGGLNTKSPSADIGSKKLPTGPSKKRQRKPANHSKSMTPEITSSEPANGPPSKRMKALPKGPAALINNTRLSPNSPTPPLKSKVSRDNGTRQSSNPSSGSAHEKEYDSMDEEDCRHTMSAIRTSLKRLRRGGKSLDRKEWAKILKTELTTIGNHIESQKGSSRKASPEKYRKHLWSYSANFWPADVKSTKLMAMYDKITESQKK
Sequence of Sialic acid-binding Ig-like lectin 9 (Homo sapiens) (Q9Y336 whole entry): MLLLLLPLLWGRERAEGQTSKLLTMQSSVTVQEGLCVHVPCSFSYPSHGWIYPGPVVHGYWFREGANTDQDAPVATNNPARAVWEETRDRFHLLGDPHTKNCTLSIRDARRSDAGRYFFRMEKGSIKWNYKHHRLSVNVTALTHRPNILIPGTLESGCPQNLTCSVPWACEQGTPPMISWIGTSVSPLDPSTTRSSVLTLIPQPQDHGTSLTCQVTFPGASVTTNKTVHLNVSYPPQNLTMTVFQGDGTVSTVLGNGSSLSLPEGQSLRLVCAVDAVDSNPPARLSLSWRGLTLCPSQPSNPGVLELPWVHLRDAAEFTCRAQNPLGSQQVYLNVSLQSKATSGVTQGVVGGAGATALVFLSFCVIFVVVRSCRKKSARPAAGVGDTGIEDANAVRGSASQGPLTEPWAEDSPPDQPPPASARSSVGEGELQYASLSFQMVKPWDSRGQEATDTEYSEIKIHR

As for `CCc1ncncc1C(=O)NCCN1CCC(C)CC1`, the Percent Effect in assay [1] is -1.34%; in assay [2] it was -4.17%; in assay [3], -7.77%; in assay [4], 0.13%; in the assay on Trypanosoma cruzi, 5.54%; in assay [5] it was -2.21%. The Percent Effect in assay [6] was 4.21%; in the assay filed under Homo sapiens, -30.7%; in assay [7], 1.05%; in [8] it was 0%; in assay [9], -2.04%.

On to `Cc1nc(CNCc2c(C)nn(C)c2N2CCOCC2)cs1`, for which the Percent Effect in [1] is -2.88%; in assay [2] it was 7.89%; in assay [3], -0.222%; in [4], 9.92%; with Trypanosoma cruzi, 3.95%; in assay [5] it was 2.68%. Moreover, the Percent Effect in assay [6] is 5.68%; in the assay listed under Homo sapiens it was -6.91%; in assay [7], 4.41%; in assay [8], -4.88%; in [9], -3.53%.

Regarding `Cn1ccc(C(=O)NC2CCC23CCN(C(=O)c2ccncc2)CC3)c1` (stereo unspecified), the Percent Effect in assay [1] was 3.11%; in [2], 11%; in assay [3], -2.76%; in [4] it was 16.4%; in the assay on Trypanosoma cruzi, -3.17%; in [5] it was 0%. In addition, the Percent Effect in assay [6] is 13.6%; in the assay listed under Homo sapiens, 3.03%; in assay [7], 5.21%; in assay [8], 13.6%; in assay [9], 0.95%.

For `CC(=O)Nc1nc(C(=O)NC(C)c2ccc(F)cc2)cs1` (stereo unspecified), the Percent Effect was -2.72% in assay [1]; 15.6% in [2]; 16.6% in assay [3]; -7.49% in assay [4]; 6.76% with Trypanosoma cruzi; -9.05% in assay [5]. The Percent Effect in [6] was 11.1%; in the assay filed under Homo sapiens, -15.4%; in assay [7], 8.57%; in assay [8], 21.2%; in assay [9], -24.3%.

`CCC1CN(Cc2ccccc2)CCN1Cc1nnc(C2CCC2)o1` (stereo unspecified): the Percent Effect is -1.22% in [1]; 2.74% in assay [2]; -2.21% in assay [3]; 8.69% in [4]; 6.07% in the assay with Trypanosoma cruzi; 5.91% in assay [5]. Further, the Percent Effect in [6] was 1.95%; in the assay listed under Homo sapiens, -3.45%; in assay [7], 1.07%; in assay [8] it was 5%; in [9], -0.293%.

`Cc1ccc(NS(=O)(=O)c2cc3c(c(C(=O)O)c2)OCCO3)c(F)c1`: the Percent Effect is -10.1% in [1]; 13.2% in [2]; -8.4% in assay [3]; 15.9% in assay [4]; 10.6% with Trypanosoma cruzi; 1.08% in [5]. Besides, the Percent Effect was 11.2% in assay [6]; -1.31% in the assay filed under Homo sapiens; 2.46% in [7]; 13.6% in assay [8]; -9.81% in assay [9].

As to `Cc1cccc(-c2nc(C)nn2CC(=O)N(C)C2CC2)c1`, the Percent Effect in [1] is -4.92%; in assay [2] it was 15.6%; in assay [3], 4.09%; in assay [4], 7.36%; in the assay on Trypanosoma cruzi, 3.18%; in assay [5] it was -3.2%. Further, the Percent Effect in [6] was 3.55%; in the assay listed under Homo sapiens it was 5.06%; in [7], 6.8%; in assay [8], 21.9%; in assay [9] it was -3.56%.

In the case of `O=C(NC1CCS(=O)(=O)C1)c1sccc1-c1ccc(F)cc1` (stereo unspecified), the Percent Effect is -6.43% in assay [1]; 5.41% in [2]; 2.1% in assay [3]; -6.95% in [4]; -4.4% in the assay with Trypanosoma cruzi; -0.248% in assay [5]. The Percent Effect in assay [6] is 8.15%; in the assay listed under Homo sapiens it was -15.8%; in assay [7] it was 0%; in [8] it was 6.17%; in assay [9], 11.7%.

For the molecule `CC(C)c1nnc2n1CCN(CC(=O)Nc1sccc1C#N)C2`, the Percent Effect is -8.13% in assay [1]; 7.89% in [2]; -4.21% in assay [3]; -3.31% in assay [4]; -3.83% in the assay with Trypanosoma cruzi; 1.08% in assay [5]. Further, the Percent Effect was -3.13% in assay [6]; -0.485% in the assay filed under Homo sapiens; -2.46% in assay [7]; -6.17% in assay [8]; 3.89% in assay [9].

On to `CCNC(=O)[C@@H]1C[C@H](NC(=O)c2ccccc2C#N)CN1CCCSC`, for which the Percent Effect is -6.15% in assay [1]; -2.74% in assay [2]; -0.485% in [3]; 8.44% in assay [4]; 0.794% with Trypanosoma cruzi; 0.399% in assay [5]. Besides, the Percent Effect is 11.4% in assay [6]; -3.71% in the assay listed under Homo sapiens; 2.08% in [7]; 18.5% in [8]; 1.18% in [9].

For `Cc1cc(C)cc(NC(=O)CN2CCCC(n3cncn3)C2)c1` (stereo unspecified), the Percent Effect was -3.62% in assay [1]; 8.11% in [2]; 1.86% in [3]; 6.56% in [4]; 8.08% in the assay with Trypanosoma cruzi; -1.66% in assay [5]. For the same molecule, the Percent Effect in assay [6] was 1.44%; in the assay listed under Homo sapiens it was 3.59%; in assay [7] it was 2.97%; in assay [8], 15.8%; in [9], -2.91%.
